This is a sample that favours compounds with a hit; in the whole collection about 2.9% have one here.
MEKK2mut PB1 HTS: signal of MEK5 binding to mutant human MEKK2 PB1 domain. bead flow cytometry, Alexa488-MEK5 binding to MEKK2 mutant. AID 1530. 290,000 compounds, 0.35% hits. percent response, % at 10 µM; in the data active means percent response above about 24%, passing the limit was not always enough
GRK2 aptamer HTS: blocks RNA aptamer binding to human GRK2 | P25098 | bead flow cytometry, FAM-aptamer displacement from GRK2 | inhibition of aptamer binding, % at 10 µM | 330,000 compounds, 0.59% hits;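 active means inhibition of aptamer binding above 40%, roughly 3 SD of noise, on plates passing a quality check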;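 further: median bead fluorescence of bound FAM aptamer so fluorescent compounds give negative values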
Beta2AR agonist: human beta-2 adrenergic receptor agonism by FAP; P07550; 340,000 compounds, 0.43% hits; Am2.2-beta2AR cells, FAP receptor internalization, flow cytometry; response, % (no concentration beside the values);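 active means response above a set limit, near 3 SD of response in nonfluorescent compounds, cut at about 42% in these data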
Target sequence (P07550 whole entry, looked up): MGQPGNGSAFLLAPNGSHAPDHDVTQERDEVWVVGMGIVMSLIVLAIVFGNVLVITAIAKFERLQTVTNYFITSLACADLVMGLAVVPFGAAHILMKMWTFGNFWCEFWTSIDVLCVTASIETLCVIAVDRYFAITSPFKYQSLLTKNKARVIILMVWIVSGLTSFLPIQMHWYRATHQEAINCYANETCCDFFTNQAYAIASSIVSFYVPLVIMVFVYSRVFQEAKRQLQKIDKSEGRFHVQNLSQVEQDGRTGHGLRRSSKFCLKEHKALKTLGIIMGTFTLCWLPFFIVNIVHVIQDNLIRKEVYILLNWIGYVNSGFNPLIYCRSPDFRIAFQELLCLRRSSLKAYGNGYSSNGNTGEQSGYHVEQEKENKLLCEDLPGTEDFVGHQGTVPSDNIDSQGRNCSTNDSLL
MEKK3 PB1 HTS: modulators (inhibitors or enhancers) of MEK5 binding to human MEKK3 PB1 domain | binding response (% of control), % at 10 µM | Q99759 | AID 1529 | 290,000 compounds, 1.4% hits | bead-based flow cytometry, Alexa488-MEK5 binding to MEKK3; actives lie on both sides; 0 = blocked by unlabeled MEK5, 100 = vehicle;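 active means binding response more than 3 SD above or below the average of its plate-row segment, actives on both sides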;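 further: Alexa488 bead fluorescence after subtracting the streptavidin-only scavenger bead signal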
MEKK2wt PB1 HTS: raises or lowers MEK5 binding to wildtype human MEKK2 PB1 domain; Q9Y2U5; bead flow cytometry, Alexa488-MEK5 binding to MEKK2 WT; actives lie on both sides; binding response (% of control), % at 10 µM; 290,000 compounds, 1.1% hits; AID 1531; in the data active means binding response below about 67% or above about 130%
MEKK2wt confirm: raises or lowers MEK5 binding to wildtype human MEKK2, retest. shares compounds with MEKK3 PB1 HTS. bead flow cytometry, Alexa488-MEK5 binding to MEKK2 WT; actives lie on both sides. binding response (% of control), % at 10 µM. 5,900 compounds, 2.4% hits; in the data active means binding response below about 16% or above about 210%; inactive means in between
MEKK2mut-MEK5: signal of MEK5 binding to mutant human MEKK2, retest; shares compounds with MEKK3 PB1 HTS; AID 1893; percent response, % at 10 µM; 5,900 compounds, 2% hits; bead flow cytometry, Alexa488-MEK5 binding to MEKK2 mutant; in the data active means percent response mostly above about 71%, no sharp cut-off; inactive means mostly below about 38%;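 further: higher means compound restores mutant binding toward wildtype level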
MEKK3 confirm: confirmation of inhibitors of MEK5 binding to human MEKK3. shares compounds with MEKK3 PB1 HTS. 5,900 compounds, 1.8% hits. binding response (% of control), % at 10 µM. bead flow cytometry, Alexa488-MEK5 binding to MEKK3; hits give low values;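 active means binding response below 72% of control, or above a set upper limit, though filed actives all read lower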
A number is an active result; . = inactive; / = no result given; [ ] = dose if it differs, or a comment.

SMILES	MEKK2mut PB1 HTS	GRK2 aptamer HTS	Beta2AR agonist	MEKK3 PB1 HTS	MEKK2wt PB1 HTS	MEKK2wt confirm	MEKK2mut-MEK5	MEKK3 confirm
CCN1CCN(CCNC(=O)c2ccc(/C=C3/Sc4ccccc4N(Cc4cccc(Cl)c4)C3=O)cc2)CC1	120.0	.	.	.	280.0	234.0	100.0	.
CN1CCN(CCCNC(=O)c2ccc(/C=C3\Sc4ccccc4N(Cc4ccccc4F)C3=O)cc2)CC1	.	/	88.2	.	167.0	.	.	.
COc1ccc(-c2nc(/C=C3\C(C)=Nc4ccccc43)c(O)o2)cc1	.	.	.	.	.	/	/	/
c1ccc2c(NCCc3c[nH]c4ccccc34)c3ccccc3nc2c1	48	.	.	.	220	.	.	.
CCCOc1ccc(/C=N/NC(=O)CSCc2ccc([N+](=O)[O-])cc2)cc1OCC	.	.	.	135.0	.	.	.	.
O=C(Cc1cccs1)NCc1cccs1	.	.	.	.	.	/	/	/
CCN1C(=O)C(CC(=O)Nc2ccccc2)S/C1=N\c1ccccn1 (configuration not stated)	.	.	.	.	.	/	/	/
CC(=O)Nc1sc(/C(C#N)=C/c2ccc(Cl)c(Cl)c2)nc1-c1ccc(C)cc1	104	/	.	.	25	.	.	.
CC(=O)Nc1nnc(SCC(=O)N2CCN(Cc3ccccc3)CC2)s1	.	.	.	75.0[inhibitor]	.	.	.	.
O=C(c1cc(-c2ccccn2)nc2ccc(Cl)cc12)N1CCN(CCc2ccccc2)CC1	.	.	.	-1.0[inhibitor]	-4.0[inhibitor]	.	.	.
CN(Cc1nc2ccccc2c(=O)[nH]1)C(=O)c1cc(C2CC2)nn1-c1ccccc1	/	.	.	/	/	/	/	/
CCOC(=O)C1CCCN(Cc2cccs2)C1 (configuration not stated)	.	.	.	1.0[inhibitor]	-3.0[inhibitor]	.	.	.
CCN(CC)CCN(C(=O)c1ccc2c(c1)CCCC2)c1nc2ccc(F)cc2s1	.	.	.	.	154	.	.	.
CCc1ccc(OCC(O)CN2CCC(CN3C(=O)c4cccc5cccc(c45)C3=O)CC2)cc1 (configuration not stated)	.	.	.	.	148.0	.	.	.
Cc1ccsc1C(C(=O)NC(C)(C)C)N(C(=O)c1csnn1)c1ccccc1 (configuration not stated)	.	.	.	.	.	/	/	/
O=C(O)c1ccccc1/C=N/N1CCN(C2c3ccccc3-c3ccccc32)CC1	.	.	.	71[inhibitor]	.	.	.	.
COc1ccc(S(=O)(=O)N2CCN(C(=O)CC3CC4CCC3C4)CC2)cc1 (configuration not stated)	/	.	.	/	/	/	/	/
CCOC(=O)CN1C(=O)/C(=C/c2ccccc2Br)Oc2ccccc21	.	.	.	.	.	/	/	/
Cc1ccc(Cl)c(OC(=O)c2ccc(N3CCOCC3)c([N+](=O)[O-])c2)c1	.	.	.	137.0	.	.	.	.
CCC1C(=O)N=C(SCC(=O)Nc2ccc(S(N)(=O)=O)cc2)NC1=O (configuration not stated)	.	.	.	138	.	.	.	.
Cc1cc(Br)ccc1SCC(=O)OCC(=O)NC1CC1	.	.	.	.	.	/	/	/
CC(=O)NCc1ccc(S(=O)(=O)N/N=C/c2ccc(Br)cc2)cc1	.	.	.	139.0	.	.	.	.
COc1ccc2c(COC(=O)[C@H](C)NS(=O)(=O)c3ccccc3F)cc(=O)oc2c1	/	.	.	/	/	/	/	/
Cc1ccc2nc(N3CCCCC3)c(C=O)c(=O)n2c1	.	.	/	.	.	/	/	/
Cc1ccc(C)c(OCCC(=O)Nc2cccc(S(=O)(=O)N3CCCCC3)c2)c1	/	.	.	/	/	/	/	/
SMILES	MEKK2mut PB1 HTS	GRK2 aptamer HTS	Beta2AR agonist	MEKK3 PB1 HTS	MEKK2wt PB1 HTS	MEKK2wt confirm	MEKK2mut-MEK5	MEKK3 confirm
COc1ccc2[nH]c3c(=O)n(Cc4ccc(C(=O)NCC5CCCO5)cc4)c(=S)[nH]c3c2c1 (configuration not stated)	178	.	.	.	.	.	.	.
O=C(/C=N/O)NCc1ccncc1	.	.	.	123	.	.	.	.
O=C(c1ccc(-n2cccc2)cc1)N1CCN(Cc2ccccc2)CC1	.	.	.	.	.	/	/	/
Cc1nc2c3cc(F)ccc3n(Cc3ccc(F)cc3)c2s1	.	.	.	144	.	.	.	.
Cc1ccc(NC(=O)CSCC(=O)Nc2cccc3ncccc23)cc1	/	.	.	/	/	/	/	/
CN1CCCN(S(=O)(=O)c2cccc(Cl)c2Cl)CC1	.	.	.	.	.	/	/	/
CCc1cc(=O)[nH]c(SCC(=O)Nc2ccc3c(c2)OCCO3)n1	/	.	.	/	/	/	/	/
COc1ccc(COCC(O)CN2CCC(CN3C(=O)c4cccc5cccc(c45)C3=O)CC2)cc1OC (configuration not stated)	.	.	.	.	.	/	/	/
Cc1ccc2nnnc(-c3ccccc3)c2c1	.	.	.	.	54[inhibitor]	.	.	.
COc1ccc(-c2csc(NC(=O)c3ccc(N4C(=O)CCC4=O)cc3)n2)cc1	.	.	.	.	.	/	/	/
COc1ccc(NC(=O)c2cc(S(=O)(=O)N3CCCCC3)ccc2OC)cc1	.	.	.	.	.	/	/	/
C/C(=N\NC(=S)Nc1cccc(C)c1)c1ccco1	.	.	.	7.0[inhibitor]	9.0[inhibitor]	.	.	.
Cc1cc2cc(CNC(=O)NC3CCCCC3)ccc2n1C	.	.	.	.	.	/	/	/
O=C(NCC(=O)N(c1cccc(F)c1)C(C(=O)NC1CCCC1)c1cccnc1)c1cccs1 (configuration not stated)	.	.	.	129	.	.	.	.
C=CCC[C@H](Cc1ccc(F)cc1)C(=O)OC[C@H](C)NC(=O)[C@@H](CC=C)CC(=O)N[C@H](CO)Cc1ccccc1	/	.	.	/	/	/	/	/
Cc1ccc(N(CC(=O)NCC2CCCO2)S(=O)(=O)c2ccccc2)c(C)c1 (configuration not stated)	.	.	.	.	.	/	/	/
COc1ccccc1N(C(=O)c1snc(C(N)=O)c1N)C(C(=O)NC1CCCC1)c1ccc2ncccc2c1 (configuration not stated)	.	.	.	.	.	/	/	/
Cc1sc2ncn(CC(=O)N3CCN(c4ccccn4)CC3)c(=O)c2c1S(=O)(=O)N1CCC(C)CC1	.	.	.	.	.	/	/	/
CC(C)Cn1c(N)c(C(=O)COC(=O)c2ccc(Br)cc2)c(=O)n(C)c1=O	/	.	.	/	/	/	/	/
CCN(CC)C(=S)Nc1ccc(OC(F)F)cc1	.	.	.	.	.	/	/	/
CCCCn1c(NC(=O)c2ccccc2)c(C#N)c2nc3ccccc3nc21	/	/	.	/	/	/	/	/
COC(=O)Cn1c(N2CCCC2)nc2c1c(=O)n(C)c(=O)n2C	30	.	.	.	.	.	.	.
CN1CCN(C(=S)Nc2ccc(S(N)(=O)=O)cc2)CC1	.	.	.	.	.	/	/	/
O=C(CSc1nnc(-c2ccccc2)c(-c2ccccc2)n1)NC1CCS(=O)(=O)C1 (configuration not stated)	.	.	.	.	.	/	/	/
